Here are results for 60 compounds from PubChem BioAssay AID1851 (National Center for Advancing Translational Sciences (NCATS), 2009).

Where “and” joins values, the source holds several entries; their conditions need not be identical. Equal entries are not always repeated. The whole screen tested about 16,000 compounds, of which about 4,000 (25%) were called active. Roughly 26% stayed inconclusive and do not appear here. Calls come from the whole dose curve; as a rule, active = well fitted curve in the direction sought with a large enough effect; inconclusive = small, poorly fitted or top-dose-only effect, or effect the other way; inactive = no such curve, though single readings can be large or run the other way. The list is a sample of the results. More than one record can exist for a structure, and the calls need not agree.
% is set by controls: 0 for no effect and ±100 for the full control effect.

Sequence of Cytochrome P450 2C9 (Homo sapiens) (P11712 whole entry, looked up): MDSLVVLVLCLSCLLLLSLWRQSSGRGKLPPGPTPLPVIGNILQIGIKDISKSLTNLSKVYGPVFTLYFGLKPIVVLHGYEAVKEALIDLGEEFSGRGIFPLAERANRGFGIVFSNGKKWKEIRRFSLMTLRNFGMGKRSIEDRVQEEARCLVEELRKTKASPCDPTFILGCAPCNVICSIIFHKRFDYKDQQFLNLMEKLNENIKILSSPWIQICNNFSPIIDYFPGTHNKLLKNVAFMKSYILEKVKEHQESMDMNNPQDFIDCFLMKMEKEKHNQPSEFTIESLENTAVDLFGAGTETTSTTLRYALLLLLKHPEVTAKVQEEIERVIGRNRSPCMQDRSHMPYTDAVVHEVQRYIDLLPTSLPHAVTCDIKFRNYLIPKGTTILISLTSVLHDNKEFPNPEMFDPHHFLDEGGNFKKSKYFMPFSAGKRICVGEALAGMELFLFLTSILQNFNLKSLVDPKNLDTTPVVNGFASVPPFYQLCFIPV

The experiment addresses Cytochrome P450 2C9 (Homo sapiens) (UniProt P11712). Briefly: Cytochrome panel assay with activity outcomes. As to conditions: recombinant CYP, pro-luciferin dealkylation, luminescence, p450-cyp2c9; series mostly up to 57.1 µM.
For `CC(=O)OC[C@H]1O[C@@H](O/N=C(\C)CCN2CCc3nc(-c4ccccc4)c(-c4ccccc4)cc3C2)[C@H](OC(C)=O)[C@@H](OC(C)=O)[C@H]1OC(C)=O`, the activity, negative = inhibition was 4.27% [at 11.4 µM] (inactive). The AC50 is the concentration giving half of the maximal activity seen. For `Cn1cccc1C(=O)N1CCC2(CCN(Cc3nccs3)CC2)CC1`, the AC50 result was “inactive”. As to `Cc1ccc(S(=O)(=O)N[C@H]2COC(=O)[C@@H](Cc3ccccc3)NC(=O)[C@@H](C)COC(=O)C/C=C\[C@@H]2C)cc1`, the activity, negative = inhibition is 7.81% [at 11.4 µM] (inactive) and -8.92% [at 11.4 µM] (inactive). Turning to `CCN(c1ccccc1)c1cc(NC)[n+](C)c(C)n1`, the AC50 entry was “inactive”. Take `Nc1cc(=O)[nH]c(N)n1`: the AC50 entry was “inactive”. The same measure, in the same setting: the value for `O=S1(=O)C=C(Oc2ccc3ccccc3c2)c2ccccc21` was 3.98 µM (active); that for `N[C@@H](CSS(=O)(=O)O)C(=O)O` was 12.6 µM (active); that for `O=C(CCN1C(=O)C2C3C=CC(C3)C2C1=O)Nc1c(F)cccc1F` (stereo not given) was “inactive”. Same read-out and setting: for `OC[C@H]1NC[C@H](O)[C@@H](O)[C@H]1O` the value was “inactive”; for `CCN1CCN(c2nc(-c3ccccn3)nc3ccccc23)CC1`, “inactive”. Still for that read-out and setting: for `CCOC(=O)c1cc(-c2ccccc2)sc1NC(=O)C(C)(C)C` the value was “inactive”; for `CC(=O)N1CCN(S(=O)(=O)c2ccccc2)C1c1ccccc1` (stereo not given), “inactive”. With `COCCCNCC(=O)c1c(N)n(Cc2ccccc2)c(=O)n(C)c1=O`, the AC50 result was “inactive”.

Regarding `CCOC(=O)CSc1nnc(CSc2nc3sc4c(c3c(=O)[nH]2)CCCC4)n1-c1ccccc1`, the AC50 was 5.01 µM (active).

Consider `O=C(O)[C@H]1CCCN(CCC=C(c2ccccc2)c2ccccc2)C1`, for which the AC50 result was “inactive and 7.94 µM (active)”.

Consider `O=C(O)[C@H]1CN(CCCP(=O)(O)O)CCN1`, for which the AC50 entry was “inactive”. As for `CC1=C(C)/C(=N\OC(=O)/C=C/c2ccccc2)C=CC1=O`, the AC50 result was “inactive”. As for `CC(=O)C1=NOC(CNC(=O)c2c(-c3ccccc3Cl)noc2C)C1` (stereo not given), the AC50 result is “inactive”. As to `CS(=O)(=O)N1CCC[C@@]2(CCN(c3ncccn3)C2)C1`, the AC50 entry is “inactive”. Still for that read-out and setting: the value for `C[N+](C)(C)CCCCCC[N+](C)(C)C` was “inactive”; that for `Cc1cccn2c(/C=N/OCc3cccc(F)c3)c(-c3ccc(Cl)cc3)nc12` was 6.31 µM (active). Consider `CO[C@H]1COC(=O)CCC[C@H](C)[C@H](OC)COC(=O)C/C=C\[C@@H]1C`, for which the activity, negative = inhibition is 25.3% [at 11.4 µM] (inactive). `COc1ncc2nc(-c3cc(F)cc(F)c3)c(=O)n(-c3ccccc3)c2n1`: the AC50 result is “inactive”. `Cc1c(NC(=O)C(C)N2C(=O)c3ccccc3C2=O)c(=O)n(-c2ccccc2)n1C` (stereo not given): the AC50 result was “inactive”. Same read-out and setting: for `O=C(Cc1ccccc1)N/N=C/c1ccccc1OCc1ccc(Cl)cc1` the value was 7.94 µM (active).

In the case of `CCNc1ncc2nc(C)c(=O)n(Cc3ccc(F)cc3)c2n1`, the AC50 entry is “inactive”. Consider `O=C(NC(=S)Nc1cccc(Cl)c1N1CCCCC1)c1ccco1`, for which the concentration at half-maximal activity (AC50) is 5.01 µM (active).

Turning to `O=C(O)c1ccc(SSc2ccc(C(=O)O)cn2)nc1`, the AC50 is 1.58 µM (active).

Take `CCC(=O)c1ccc(OCC(O)CN(CCc2ccccc2)Cc2ccccc2)cc1` (stereo not given): the concentration at half-maximal activity (AC50) is 3.16 µM (active). Take `COc1ccc(CNc2nc3ccccc3n2Cc2ccccc2)cc1OC`: the AC50 was 8.91 µM (active).

For `Nc1nonc1-c1noc(CCCN2C(=O)c3ccccc3C2=O)n1`, the AC50 entry was “inactive”.

As for `O=C(Cc1ccccc1[N+](=O)[O-])NCCSCc1c(F)cccc1Cl`, the AC50 entry was “inactive”. Turning to `C[C@@H]1O[C@H](O[C@@H]2[C@H](C)O[C@H](O[C@@H]3[C@H](C)O[C@H](O[C@H]4CC[C@]5(C)[C@@H](CC[C@@H]6[C@H]5C[C@@H](O)[C@]5(C)[C@@H](C7=CC(=O)OC7)CC[C@]65O)C4)C[C@@H]3O)C[C@@H]2O)C[C@H](O)[C@@H]1O`, the AC50 result is “inactive”. With `Cc1ccc2nc(SCc3nnc(-c4ccccc4[N+](=O)[O-])o3)c(C#N)cc2c1`, the AC50 was 0.794 µM (active). Still for that read-out and setting: the value for `Cc1cccc(NC(=S)NNC(=O)CCn2cc(C)cn2)c1` was “inactive”. Consider `c1csc(CNc2ncnc3ccc(-c4ccoc4)cc23)c1`, for which the activity, negative = inhibition was 0.0121% [at 2.29 µM] (inactive). With `COc1ccc(C2C(=O)N(CCc3ccccc3)CC(=O)N2C2CCCC2)cc1` (stereo not given), the concentration at half-maximal activity (AC50) is 22.4 µM (active).

In the case of `CCc1ccc(C(=O)N2CCC(c3nc4ccccc4s3)CC2)cc1`, the AC50 was 1.58 µM (active). On to `CCCCNCCOCCSc1ccc(Cl)cc1`, for which the AC50 entry is “inactive”.

With `O=C(Nc1ccccc1)OCc1cc(-c2ccc(Cl)cc2)on1`, the AC50 was 2.82 µM (active). Regarding `CC(C)NC[C@@H](O)COc1cccc2ccccc12`, the AC50 entry was “inactive”. On the same count and under the same terms, the value for `CC(=O)N1CCN(c2nc(C)nc3sc4c(c23)CCC(C)C4)CC1` (stereo not given) was 14.1 µM (active).

As for `CCNc1ncc2ncc(=O)n(C[C@H]3CCCO3)c2n1`, the AC50 result was “inactive”. Consider `CCCCNc1nc(SC)nc2nc[nH]c12`, for which the activity, negative = inhibition is -18.3% [at 11.4 µM] (inactive). For the compound `COc1ccc(-c2nc3cnc(N4CCN(C)CC4)nc3n(Cc3ccc(F)cc3)c2=O)cc1`, the AC50 result was “inactive”. On the same count and under the same terms, the value for `Cc1ccc(OCc2ccc(C(=O)Nc3nccs3)o2)cc1C` was 10 µM (active). `CN(C(=O)CN(CCO)CC(=O)N(C)C(C)(C)Cc1ccccc1)C(C)(C)Cc1ccccc1`: the AC50 result is “inactive”. On the same count and under the same terms, the value for `CCOC(=O)C(CC)(CC)C(=O)/C=C/c1ccc(Br)cc1` was 5.01 µM (active); that for `CN1CC[C@@]2(CCCN(C(=O)c3cc(C(F)(F)F)cc(C(F)(F)F)c3)C2)C1` was “inactive”. For `O=C(CN(Cc1ccco1)C(=O)c1cccc(Cl)c1)Nc1c(Cl)cc(Cl)cc1Cl`, the AC50 was 11.2 µM (active). For `O=C(CC1C(=O)N(c2ccc(Cl)cc2)C(=S)N1CCc1ccncc1)Nc1ccc(F)cc1` (stereo not given), the concentration at half-maximal activity (AC50) was 0.0631 µM (active). The same measure, in the same setting: for `COc1ccc(-n2c(=O)c(-c3cc(F)cc(F)c3)nc3cnc(N4CCOCC4)nc32)cc1` the value was “inactive”. Take `C[C@H](c1ccccc1)N1C(=O)[C@H]2[C@@H]3[C@H](O)[C@H](O)CC(=O)[C@H]3CC[C@H]2C1=O`: the activity, negative = inhibition was 20% [at 11.4 µM] (inactive). On to `CCOC(=O)CC1NC(=O)c2ccccc21` (stereo not given), for which the AC50 result is “inactive”. The same measure, in the same setting: the value for `CNc1cc(CSC)nc(SCc2ccc(Cl)c(Cl)c2)n1` was 8.91 µM (active); that for `CCN1CCN(c2nc3c(c(=O)[nH]c(=O)n3C)n2CCCSc2ncccn2)CC1` was “inactive”.

`Cc1nc2ccccn2c1C(=O)CSc1ccccc1Cl`: the AC50 was 11.2 µM (active). Turning to `NN(CC(=O)O)CC(=O)O`, the activity, negative = inhibition is 17.7% [at 11.4 µM] (inactive). Consider `O=C1CC(N2CCOCC2)C(=O)N1c1cccc(Cl)c1` (stereo not given), for which the AC50 entry is “inactive”. Still for that read-out and setting: for `COc1cc(OC)c(NC(=S)Nc2cccc(C(C)=O)c2)cc1Cl` the value was 5.01 µM (active).
